# The whole screen tested about 4,500 compounds, of which about 200 (4.4%) were called active. Only a selection was taken, and actives are over-represented in it overall. Unmarked numbers belong to inactive results.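 How the source made its calls: active means cell survival measured by absorbance rises more than 2.5-fold over infected cells without compound; inactive means the rest.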
# Assay: survival after telomere uncapping, modulators, primary screen, cell-based (AID 1259312);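 further: virus expresses mutant telomerase RNA that uncaps telomeres and kills cells; compound added 2 days after infection so exposure lasts 3 days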
# Conditions: HCT116 + Ad-hTR-mut, MTT, 5 d; at 10 µM, stronger effect = higher value
row,SMILES,fold change
1,Cn1c(=S)n(CCSc2nc3ccccc3n2C2CCCCC2)c2ccccc21,-2.22
2,CS(=O)(=O)N1CCc2cc(S(=O)(=O)N3CCC(c4ccccc4)CC3)ccc21,1.49
3,CCOC(=O)c1sc(N2N=C(C)/C(=C\c3ccc(C)o3)C2=O)nc1C,-1.12
4,O/N=C(\c1ccccc1)C(O)c1ccccc1 (stereo unspecified),-1.85
5,C1=NC(Cc2cccc3ccccc23)NC1 (stereo unspecified),4.23 (active)
6,Cc1[nH]nc2c1C1(C(=O)Nc3ccccc31)C(C#N)=C(N)O2 (stereo unspecified),5.1 (active)
7,NC(=O)NC(CCCN=C(N)N)C(=O)O (stereo unspecified),-1.65
8,COc1ccc(-c2coc3ccc(OC4OC(COC(C)=O)C(OC(C)=O)C(OC(C)=O)C4OC(C)=O)c(OC(C)=O)c3c2=O)cc1 (stereo unspecified),-1.42
9,O=C1c2ccc([N+](=O)[O-])cc2C(=O)N1Cc1nc2ccccc2c(=O)o1,-5.24
10,Nc1nnc(SCc2ccc(Cl)cc2Cl)s1,1.92
11,COc1ccc(-c2nnc(N)o2)cc1,1.14
12,Cc1nc(N=C(N)N)nc2ccccc12,3.38 (active)
13,NC(=O)c1[nH]ncc1[N+](=O)[O-],1.08
14,O=C(CCCOc1ccc(Cl)cc1Cl)Nn1cnnc1,2.83 (active)
15,Clc1nc2nonc2nc1Nc1ccc(Br)cc1,-1.13
16,Cc1sc2ccccc2[n+]1CCCS(=O)(=O)[O-],2.97 (active)
17,Cn1cccc1/C=C1/C(=O)ON=C1c1ccccc1,-2.3
18,Cc1ccc(-c2nnc(CSc3nnc(-c4ccccc4)o3)o2)n1C,-1.36
19,COC(=O)c1nc2ccc(OC)cc2s1,-1.15
20,Cc1nn(-c2ccccc2)c(Cl)c1N=Nc1c(C)nn(-c2ccccc2)c1Cl,-1.52
21,CC(C)(C)c1ccc(-c2nn(CN3CCC(c4ccccc4)C3)c(=S)n2-c2ccccc2)cc1 (stereo unspecified),-1.84
22,O=C1c2ccc([N+](=O)[O-])cc2C(=O)N1CNc1ccc2c(c1)oc1ccccc12,2.96 (active)
23,Cn1nc(C(F)(F)F)cc1C(=O)O,-1.06

row,SMILES,fold change
1,COc1ccc(OC)c(N=Cc2cc(Cl)cc(Cl)c2O)c1,inactive
2,CCCCc1ccc(C2C(C#N)=C(N)OC3=C2C(=O)CC(C)(C)C3)s1 (stereo unspecified),2.3
3,O=C1C=CC(=O)N1c1ccc(Cl)c(Cl)c1,-1.48
4,c1ccc(-c2nc(Sc3nc(-c4ccccc4)nc4ccccc34)c3ccccc3n2)cc1,-1.53
5,O=[N+]([O-])c1ccc(N2CCN(S(=O)(=O)c3ccc(Br)cc3)CC2)cc1,1.35
6,O=[N+]([O-])c1cc(Cl)ccc1N1CCOCC1,-1.07
7,CCOC(=O)/C(C#N)=C\c1cccn1C,-3.87
8,O=[N+]([O-])c1ccc2c(c1)oc1ccc(S(=O)(=O)N3CCCC3)cc12,1.12
9,N#Cc1c(N)nc2c(c1-c1cccc(Br)c1)CCCC2,2.68 (active)
10,CCCc1nnc(NC(=O)c2ccoc2C)s1,-1.3
11,CC1CC(C)CN(S(=O)(=O)c2ccc(Cl)cc2)C1 (stereo unspecified),3.13 (active)
12,CN=C1S/C(=C/c2ccc(C)o2)C(=O)N1C,-1.34
13,Oc1ccc(Br)cc1/C=N/c1ccccn1,inactive
14,S=c1[nH]nc(Cc2n[nH]c(=S)n2Cc2ccccc2)n1Cc1ccccc1,4.65 (active)
15,CN(C)CCCN1C(=O)C(O)=C(C(=O)c2ccco2)C1c1cccs1 (stereo unspecified),1.06
16,O=C1NC(=S)S/C1=C/c1ccc(-c2cccc(C(F)(F)F)c2)o1,1.1
17,Fc1ccc(-c2nc3sc(-c4ccc(F)cc4)nc3s2)cc1,-2.41
18,N#C/C(=C\c1ccccc1/C=C(\C#N)c1ccc2c(c1)OCO2)c1ccc2c(c1)OCO2,1.78
19,O=[N+]([O-])c1cc(Cl)ccc1N1CCN(c2ccc(Cl)cc2[N+](=O)[O-])CC1,2.59 (active)
20,O=C(Nc1sc2c(c1C(=O)O)CCCCC2)c1cccs1,-1.49
21,CC(=O)c1c(O)c(C)c(O)c2c1OC1=CC(=O)C(C(C)=O)C(=O)[C@@]12C (stereo partly specified),-1.06
22,N#Cc1sc2nc(-c3cccs3)ccc2c1N,5 (active)
23,Cn1cccc1/C=C(/C#N)C(N)=O,1.32

row,SMILES,fold change
1,Nc1nonc1C(=O)NCCNS(=O)(=O)c1ccccc1,3.28 (active)
2,COC(=O)C1=C(C)NC(=S)NC1c1cccs1 (stereo unspecified),1.16
3,CN(C(=O)CSC(=S)N1CCCC1)c1ccccc1,1.5
4,S=c1[nH]nc(COc2cccc3ccccc23)n1-c1ccccc1,3 (active)
5,COC(=O)/C(C#N)=C\c1cccn1C,4.23 (active)
6,O=c1[nH]nc(C[N+](=O)[O-])c2ccccc12,1.05
7,CN1C(=O)c2ccc([N+](=O)[O-])cc2C1=O,1.34
8,O=c1[nH]cnc2sc3c(c12)CCCC3,1.23
9,CS(=O)(=O)N1CCc2ccccc21,1.49
10,O=C(NC1CCCC1)c1ccc(COc2cc(Cl)ccc2Cl)o1,-1.53
11,S=c1[nH]nc(-c2cccs2)n1-c1ccccc1,-1.22
12,CCCCC(CC)C(=O)NC(C)(C)C (stereo unspecified),1.34
13,O=C(Cc1cccs1)NC1CCCCCC1,-2.19
14,CC(C)N1C=C(Cc2cccnc2)C2=C(C1)C(c1cccnc1)C(C#N)=C(N)O2 (stereo unspecified),2.25
15,Cc1[nH]nc2c1C1(C(=O)Nc3cc(Br)ccc31)C(C#N)=C(N)O2 (stereo unspecified),3.96 (active)
16,Fc1ccccc1CSC1=NCCN1,3.44 (active)
17,O=[N+]([O-])c1ccc(N2CCCCC2)cc1N1CCOCC1,-1.29
18,CCN(CC)CC(=O)Nc1sc2c(c1C(N)=O)CCCC2,1
19,O=[N+]([O-])c1ccc(N2CCCC2)cc1Sc1cccc2cccnc12,1.11
20,COc1cc(C(c2ccccc2)(c2ccccc2)c2ccccc2)cc2c1NC(C)(C)C=C2C,2.23
21,O=[N+]([O-])c1cc(CN2CCCC2)c2cccnc2c1O,3.06 (active)
22,O=[N+]([O-])c1ccc(C=NC2CCCc3c2[nH]c2ccc(Br)cc32)cc1 (stereo unspecified),1.22
23,O=S(=O)(Nc1cc(Cl)cc(Cl)c1)c1ccc(Cl)cc1,4.93 (active)

row,SMILES,fold change
1,NCC1NCCc2ccccc21 (stereo unspecified),-1.4
2,Cc1cc(C)c2c(c1)-c1c(ssc1=S)C(C)(C)N2C(=O)c1ccccc1,-2.03
3,CSc1nc2ccccc2n1Cc1ccccc1Cl,1.29
4,CN(Cc1cc(Br)cc(Br)c1N)C1CCCCC1,-1.39
5,Clc1nc2ccccc2nc1-c1ccccc1,-1.36
6,CN(C)S(=O)(=O)Nc1cccc([N+](=O)[O-])c1,1.12
7,Clc1cccc(N2CCN(Cn3nnc4ccccc43)CC2)c1,3.04 (active)
8,O=C(O)C(C(=O)O)C1C=CCC1 (stereo unspecified),1.13
9,O=C(CN1CCOCC1)Nc1nccs1,3.2 (active)
10,O=S(=O)(c1cc(Cl)ccc1Cl)N1CCc2ccccc2C1,1.42
11,Cc1ccnc(SC2CC(=O)N(c3ccc4ccccc4c3)C2=O)n1 (stereo unspecified),-1.04
12,CN(C)C(=O)CSc1nnc(N)s1,3.85 (active)
13,O=c1[nH]c(=O)n(-c2ccccc2)c(O)c1/C=C1\C=Nc2ccccc21,inactive
14,NNC(=S)Nc1ccccc1,2.03
15,N#CC1=C(N)OC2=C(C(=O)CCC2)C12C(=O)Nc1ccccc12 (stereo unspecified),2.26
16,COc1ccc(C2C3CCC=C3C(C#N)=C(N)C2(C#N)C#N)cc1 (stereo unspecified),-1.15
17,CS(=O)(=O)N1CCc2ccccc2C1,-1.26
18,O=C(O)C1=C/C(=C(/c2ccccc2)c2cc(C(=O)O)c(O)c3ccccc23)c2ccccc2C1=O,1.42
19,O=C1OC(C2OC(=O)c3ccccc32)c2ccccc21 (stereo unspecified),-2.64
20,O=S(=O)(c1ccccc1)N1CCN(Cc2ccc3c(c2)OCO3)CC1,-4.81
21,O=C(O)C1OC(O)C(O)C(O)C1O (stereo unspecified),-2.05
22,O=C(c1n[nH]c(=O)c2ccccc12)N1CCN(c2ccccn2)CC1,-1.05
23,CC1(C)CC(=O)C2=C(C1)OC(N)=C(C#N)C2c1cccs1 (stereo unspecified),4.33 (active)

row,SMILES,fold change
1,O=C(O)c1csc2c1CCCC2,2.51 (active)
2,Nc1nnc(SCC(=O)N2CCCC2)s1,1.32
3,NNC(=O)COc1ccc2c(c1Br)CCCC2,2.77 (active)
4,CCCCC(CC)C(=O)N(CC#N)CC#N (stereo unspecified),-1.13
5,S=C(c1ccco1)N1CCOCC1,1.24
6,CC1CCCN(c2nc3ccccn3c(=O)c2C=O)C1 (stereo unspecified),-1.15
7,O=c1[nH]c(/C=C/c2ccc(Br)cc2)nc(O)c1[N+](=O)[O-],2.47
8,CSCCC(C(=O)O)N1C(=O)/C(=C2/C(=O)N(C)c3ccccc32)SC1=S (stereo unspecified),-1.54
9,O=C1NC(=S)N/C1=C/c1c(F)cccc1Cl,1.33
10,CC12CC3CC(C)(C1)CC(CC(=O)N1CCN(S(C)(=O)=O)CC1)(C3)C2,1.25
11,Nc1nonc1-c1ccccc1,-1.8
12,CCCNS(=O)(=O)c1cc(Cl)ccc1Cl,-2.13
13,S=c1[nH]nc(Cc2ccccc2)n1Cc1ccccc1,1.06
14,NCCNc1ccc([N+](=O)[O-])cc1[N+](=O)[O-],1.82
15,CC1=C(C(=O)OCC2CCCO2)C(c2ccc(C)o2)C2=C(CCCC2=O)N1 (stereo unspecified),1.18
16,COc1ccc(N2C(=O)/C(=C\N3CCN(C)CC3)SC2=S)cc1,-1.11
17,COc1ccc(Br)cc1C1C(C#N)=C(N)SC(N)=C1C#N,-1.84
18,NCCCN1CCc2ccccc21,-1.28
19,COc1cc(N=Cc2cc3ccccc3nc2Cl)c(OC)cc1Cl,3.58 (active)
